Sm TGR inh: S. mansoni TGR enzyme inhibition; purified TGR, DTNB reduction, TNB absorbance 405 nm; actives 3% (n = 360,000); Q962Y6; Potency, µM (highest dose often 114 µM), for the others: at the highest dose activity change, negative = inhibition, hits mostly inhibitors; note: nearly all actives have a fitted effect of over 60% in size
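First, TGR (20 nM dispensed) and NADPH were mixed with compound. Second, a 15 min room-temperature incubation followed. Third, further NADPH and then DTNB were added to start the reaction. Finally, TNB absorbance was monitored kinetically.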
Tb PYK inh: T. brucei pyruvate kinase inhibition; Q57TT1; TbPYK enzyme, Kinase-Glo Plus ATP luminescence, 45 min; Potency, µM (titrated, usually from 76.8 µM), for inactives: at the highest dose activity, negative = inhibition, most hits filed as inhibitors; actives 0.12% (n = 410,000); note: nearly all actives have a fitted effect of over 50% in size
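Luminescence from Kinase-Glo Plus, added after a 45-minute room-temperature reaction, served as the end-point read-out. The enzyme and substrate were preincubated with compound before ADP (130 uM final) initiated turnover. Concentration-effect curves came from normalized qHTS data.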
RE007 growth inh: less growth of the S. pombe RE007 Vpr strain. Potency, µM (doses to about 92.2 µM), for the others: top-dose activity change, negative = less growth, hits mostly inhibitors. actives 0.21% (n = 360,000). S. pombe RE007 Vpr strain, BacTiter-Glo ATP luminescence, 24 h; active = well fitted falling curve with a large enough effect; inconclusive = small, poorly fitted or top-dose-only effect; inactive = no such curve, though single readings can be large or run the other way; note: nearly all actives have a fitted effect of over 50% in size
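Fission yeast RE007 carrying one integrated HIV-1 vpr copy, seeded at OD 0.01 in PMG+AL medium with 23 nL pinned compound. Grown 24 h at 30 degrees; viability read by BacTiter-Glo luminescence after 5 min.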
FMDV inh: foot and mouth disease virus antiviral activity | FMDV antiviral cell-based qHTS | Potency, µM (highest dose often 57.9 µM), without a hit: at the highest dose activity change, negative = inhibition, most hits filed as inhibitors | actives 1.2% (n = 410,000) | AID 1159524; calls by dose curve; tested in HEK293T cells; note: read-out not given here; nearly all actives have a fitted effect of over 45% in size
The depositor's hits bear a star; ? = inconclusive; nt = no result shown; [ ] = remark or other dose. Only some compounds are listed: those with a hit (about 3.7% of all), similar ones and a draw of the others. Unless noted, calls come from the whole dose curve; as a rule, active = well fitted curve in the direction sought with a large enough effect; inconclusive = small, poorly fitted or top-dose-only effect, or another doubt; inactive = no such curve, though single readings can be large; an effect the other way counts as inactive or inconclusive. % is set by controls: 0 for no effect and ±100 for the full control effect; potency is the fitted concentration of half-maximal effect.

SMILES	Sm TGR inh	Tb PYK inh	RE007 growth inh	FMDV inh
CN(C)CCCN(C(=O)c1ccc([N+](=O)[O-])s1)c1nc2cc3c(cc2s1)OCCO3	-24%	-6%	-10%	-29%
Clc1ccc2[nH]c3c(c2c1)CCc1cn[nH]c1-3	-34%	-5%	35µM*	25%
CCN(CC)C1CCN(C(=O)c2cnn(-c3ncc4c(n3)-c3ccccc3CCC4)c2COC)C1 (configuration not stated)	nt	nt	nt	-1%
CC(C)Oc1ccc(C(=O)CCN2CCCCC2)cc1	0.4µM*	-17%	40µM*	2%
CCOc1ccc(NC(=O)CN2CCN(CC(=O)c3ccc(OCC)cc3)CC2)cc1	22µM*	-8%	-18%	1%
O=C(NCc1ccccn1)c1cnn(-c2ncc3c(n2)-c2ccccc2CC3)c1C1CC1	nt	nt	nt	-12%
CCOc1cc(/C=N/Nc2nnc(C)n2N)ccc1O	50µM*	2%	7%	-19%
Cn1c(-c2ccccc2)c(C(=O)CC#N)c2ccccc21	10%	-1%	-5%	?
O=C(/C=C/c1ccco1)Nc1ccccc1C(=O)Nc1cccc(C(=O)O)c1	25µM*	-17%	-9%	3%
COc1ccccc1NC(=O)c1ccc(NC(=O)COC(=O)C2(C)CC2(Cl)Cl)cc1 (configuration not stated)	6%	2%	-9%	35µM*
Cc1ccc(-n2c(CNc3cccc(Cl)c3)n[nH]c2=S)cc1	15%	?	-13%	-8%
CCC(C)n1c(=N)c(C(=O)NCc2ccco2)cc2c(=O)n3cc(C)ccc3nc21 (configuration not stated)	1%	4%	nt	-18%
N#CC1(NC(=O)Cn2ncc(Cl)c(Cl)c2=O)CCCCC1	18µM*	3%	27%	?
CCOC(=O)c1cc(-c2ccc(OC)cc2)n(CCC(=O)NCc2ccc(OC)cc2)c1C	2%	-3%	nt	-2%
COCC1CCCN(Cc2ccc3c(c2)CN(C(=O)c2sc(C)nc2C)CCO3)C1 (configuration not stated)	nt	nt	nt	-2%
Cc1ccc(NCc2nnc(SCC(=O)NCc3ccco3)n2CC2CCCO2)cc1Cl (configuration not stated)	50µM*	-10%	27%	-21%
CCN(CCCNC(=O)CSc1cc(=O)n(CC)c2ccccc12)c1ccccc1	0%	-2%	nt	-27%
CCCOc1ccc(N2C(=O)CC(NCCc3ccc(S(N)(=O)=O)cc3)C2=O)cc1 (configuration not stated)	45µM*	-6%	?	1%
O=C(CCS(=O)(=O)c1nc(-c2cccs2)cc(C(F)(F)F)n1)Nc1ccc(Br)cc1	?	-4%	nt	40µM*
O=C(/C=C/c1ccco1)NCCc1ccccc1	7.9µM*	0%	0%	33%
Cc1ccccc1NC(=O)c1c(C)[nH]c(=S)c(C#N)c1-c1ccco1	-15%	-17%	21%	0%
CCN1CCN(C(c2ccc(SC)cc2)c2c(O)cc(C)n(CCOC)c2=O)CC1 (configuration not stated)	7.1µM*	11%	nt	-24%
Cc1ccc(C(=O)Nc2cccc3[nH]c(C(F)(F)F)nc23)cc1	0%	5%	6%	-23%
CCN(CCCNC(=O)c1cc2c(Cl)nc3ccccc3c2s1)Cc1ccccc1	89µM*	-2%	nt	?
Cc1ccc2c(c1)C(=O)C1(O)CCN(c3ccccc3)C1=N2 (configuration not stated)	nt	nt	nt	-16%[97.4 µM]
SMILES	Sm TGR inh	Tb PYK inh	RE007 growth inh	FMDV inh
COC(=O)c1c(NC(=O)/C=C/C(=O)O)sc(C)c1-c1ccc(C(C)C)cc1	?	6%	7%	14µM*
COc1ccccc1NC(=O)C(=O)NCC(c1ccc2c(c1)OCO2)N1CCN(C)CC1 (configuration not stated)	0%	3%	nt	-10%
CCCC(=O)Nc1ccc(-c2csc(N/N=C\c3ccncc3)n2)cc1	18µM*	?	3%	-11%
Nc1ccc(-c2cc3ccccc3oc2=O)cc1	-11%	-4%	-21%	1.1µM*
CCOC(=O)c1c(NC(=O)/C=C/C(=O)O)sc(C)c1-c1ccc(C)c(C)c1	3%	-9%	-29%	32µM*
Oc1c(C(c2ccc(F)cc2)N2CCCC2)sc2nc(-c3ccco3)nn12 (configuration not stated)	-7%	-6%	nt	28%
C/C(=C\c1ccccc1)C(=O)n1nnc2ccccc21	20µM*	14%	-9%	-17%
O=C(c1ccc(S(=O)(=O)N2CCCC2)cc1)N1CCCCCC1	15%	0%	16%	0%
COc1cc(NS(=O)(=O)c2c(C(=O)N3CCCCC3)c(C)n(C)c2C)cc(OC)c1OC	4%	4%	nt	-12%
CCN1C(=O)[C@H]2[C@@H](c3ccc(-c4ccc5c(c4)OCO5)c(OC)c3)N[C@@](Cc3ccccc3)(C(=O)OC)[C@H]2C1=O	-23%	1%	-16%	-17%
Cc1cc(C)c(Cn2c(=O)n(CCC(=O)NCCc3ccccc3)c(=O)c3ccccc32)c(C)c1	-2%	-6%	nt	-2%
Cc1ccc(S(=O)(=O)C(CNC(=O)c2ccc(C(F)(F)F)cc2)c2ccco2)cc1 (configuration not stated)	?	-3%	nt	-23%
Cc1ccc(N(CC(=O)NCCSCc2ccco2)S(C)(=O)=O)cc1	45µM*	2%	-3%	nt
Cc1c(O)ccc2cc(S(=O)(=O)c3ccccc3)c(=O)oc12	-28%	-1%	25%	-5%
COc1ccc(OC)c(NCc2cccn2-c2nnc(N3CCC(C)CC3)s2)c1	12%	-18%	nt	23%
O=C(NC(=S)NC(=O)c1ccccc1F)c1ccccc1F	2.8µM*	3%	-1%	27%
COc1ccccc1N1CCN(/N=C/C=C\c2ccco2)CC1	40µM*	-6%	-16%	-8%
Cc1cccc2sc(N(Cc3cccnc3)C(=O)CCOc3ccccc3)nc12	3.5µM*	0%	nt	-16%
COC(=O)CNC(c1ccccc1)c1cc(Br)ccc1NC(=O)CNC(=O)OCc1ccccc1 (configuration not stated)	-2%	7%	1%	-23%
Cc1cc(C(=O)CSc2nnnn2C)c(C)n1-c1ccc2c(c1)OCCO2	35µM*	7%	2%	14%
O=C(O)COc1ccc2c(c1)O/C(=C\c1ccco1)C2=O	22µM*	-22%	15%	-3%
O=C(Cc1ccc(F)cc1)Nc1cccc(-c2nc3cccnc3s2)c1	1%	0%	nt	16%
CCOc1ccc(C(=O)CCN2CCCCC2)cc1	0.32µM*	-7%	35µM*	-18%
O=S(=O)(NCC(c1cccs1)S(=O)(=O)c1ccccc1)c1ccc(F)cc1 (configuration not stated)	0.5µM*	5%	nt	35%
